Cruzain Triton – blocks cruzain activity in presence of Triton detergent; purified cruzain, Z-FR-AMC fluorescence, 0.01% Triton; Potency, µM, actives largely listed as inhibitors; AID 1478; 200,000 tested, 0.43% active; also: nearly all actives have a fitted effect of over 40% in size
Target sequence (P25779 123-467 limits assumed): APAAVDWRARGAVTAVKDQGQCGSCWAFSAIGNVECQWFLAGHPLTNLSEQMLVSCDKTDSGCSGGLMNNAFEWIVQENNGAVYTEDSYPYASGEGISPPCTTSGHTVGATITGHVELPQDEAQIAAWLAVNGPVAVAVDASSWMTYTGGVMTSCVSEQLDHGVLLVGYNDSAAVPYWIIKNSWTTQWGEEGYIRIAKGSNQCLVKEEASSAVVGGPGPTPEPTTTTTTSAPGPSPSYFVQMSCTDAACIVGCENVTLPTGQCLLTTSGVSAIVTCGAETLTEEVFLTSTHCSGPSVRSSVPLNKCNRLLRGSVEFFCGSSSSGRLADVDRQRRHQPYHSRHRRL
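In this qHTS format, compounds are incubated with 1.5 nM cruzain for 15 min at room temperature before 2 uM Z-FR-AMC is added. Release of AMC is followed at 360/450 nm, and progress is taken as the 60 s fluorescence difference.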
Cruzain noTriton – inhibitors of Trypanosoma cruzi cruzain without detergent | purified cruzain, Z-FR-AMC fluorescence, no detergent | Potency, µM, most hits filed as inhibitors | 200,000 tested, 2.3% active | AID 1476; also: nearly all actives have a fitted effect of over 40% in size
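Purified cruzain at 1.5 nM, pre-incubated 15 min with compound at room temperature in 100 mM sodium acetate pH 5.5, 5 mM DTT, 0.00005% Triton X-100. Reaction started with 2 uM Z-FR-AMC; AMC fluorescence increase over 60 s gives rate.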
A number is an active result; – = inactive; ? = inconclusive. An excerpt weighted towards active compounds, which were near 2.4% of everything screened. Calls follow the shape of the dose curve; as a rule, active = well fitted curve in the direction sought with a large enough effect; inconclusive = small, poorly fitted or top-dose-only effect, or another doubt; inactive = no such curve, though single readings can be large; an effect the other way counts as inactive or inconclusive.

SMILES | Cruzain Triton | Cruzain noTriton
COc1cc2c(cc1OC)C1=NC(=O)CN1C(SCc1ccc(C)cc1)=N2 | – | –
COc1ccc2nc(NC(=O)C3CCN(S(=O)(=O)c4cccs4)CC3)sc2c1 | – | ?
COc1cc(NC(=O)CN2C(=O)NC(C)(c3ccccc3)C2=O)c(C)cc1[N+](=O)[O-] (stereo not given) | – | –
COc1ccc2cc(C(=O)CCC(=O)O)ccc2c1 | – | –
COc1c(-c2coc3cc4c(cc3c2=O)CC(O)C(C)(C)O4)ccc2c1C=CC(C)(C)O2 (stereo not given) | – | ?
COc1cccc(/C=c2\s/c(=C/C(=O)c3ccc(C)cc3)[nH]c2=O)c1OC | – | –
Cc1c(Cl)cccc1NC(=O)CCS(=O)(=O)c1ccc2c(c1)CC(=O)N2C | – | –
N#C/C(=C\c1cc([N+](=O)[O-])c(N2CCCCC2)cc1N1CCCCC1)c1nn(-c2ccccc2)c(N)c1C#N | – | 7.94µM
Cc1ccc(C(=O)NC(=S)Nc2ccc(NC(=O)c3cccs3)cc2)cc1[N+](=O)[O-] | – | 10µM
O=C(c1ccc2nc(-c3ccco3)c(-c3ccco3)nc2c1)N1CCN(c2ncccn2)CC1 | 25µM | ?
Cc1ccc(S(=O)(=O)c2nc(-c3ccccc3F)oc2NCc2ccccc2)cc1 | – | –
CC(Cc1ccc(O)c(O)c1)(NN)C(=O)O (stereo not given) | – | –
O=C(CSc1nc(-c2ccccc2)nc2ccccc12)Nc1nccs1 | – | ?
CN1CCc2nc3sc(C(=O)c4ccc(F)cc4)c(N)c3cc2C1 | – | –
CCOc1ccc(/C(C)=N/N2C(=O)C(CC(=O)Nc3ccc(OC)cc3[N+](=O)[O-])SC2=Nc2cccc(C)c2C)cc1 (stereo not given) | – | 10µM
O=C1CC(SCc2nc3ccccc3[nH]2)C(=O)N1c1ccc(F)c(Cl)c1 (stereo not given) | – | 16µM
NC(=S)N/N=C/c1ccccc1OCc1cccc(Cl)c1 | – | ?
CCN(C(=O)CCS(=O)(=O)c1cc2[nH]c(=O)c(=O)[nH]c2cc1C)c1ccccc1 | – | –
O=C(O)[C@H]1CCCC[C@@H]1c1c2ccc(=O)c(O)c-2oc2c(O)c(O)ccc12 | – | –
COc1ccc(N(C)S(=O)(=O)c2cccc(C(=O)OCC(=O)Nc3sc4c(c3C#N)CCCCC4)c2)cc1 | – | 13µM
CCn1cc(/C=C2\SC(=O)N(CC(=O)Nc3ccc4c(c3)OCO4)C2=O)c2ccccc21 | – | 3.2µM
COc1ccc(NC(=S)Nc2ccc(OCc3ccccc3)cc2)cc1OC | – | ?
CCCCC/C=C\C/C=C\CCCCCCCCCC(=O)NCCCC(=O)O | – | –
CCc1ccc(N(CC)C(=O)Cn2nc(Cc3cccnc3)c3ccccc3c2=O)cc1 | – | –
Cc1c(/C=C(\C#N)C(=O)Nc2cccc(Cl)c2)c2ccccc2n1Cc1ccccc1 | – | 3.98µM
SMILES | Cruzain Triton | Cruzain noTriton
NC(=O)CSc1nnc(-c2cc(-c3cccs3)nc3ccccc23)o1 | – | –
CC(/C=C1\SC(=S)N(CCCC(=O)Nc2ccc(C(=O)O)c(O)c2)C1=O)=C\c1ccccc1 | 28µM | ?
N#CC1=C(N)Oc2c(ccc3ccccc23)C1c1ccsc1 (stereo not given) | – | –
Cc1cc(C=O)c(C)n1-c1ccc(Oc2ccc([N+](=O)[O-])cn2)cc1 | – | –
CCCCC1=CC2=C(OC(C)=O)C(=O)C(C)(OC(=O)CCC(=O)OC)C(=O)C2=CO1 (stereo not given) | – | –
Cc1ccc2c(c1)C(c1ccc([N+](=O)[O-])cc1)=NNC(c1ccc(Br)cc1)=N2 | – | ?
Cc1cc2oc(=O)cc(CSc3nnc(-c4cccs4)o3)c2cc1C(C)C | – | 12.6µM
Cc1ccc2nc(/C(C#N)=C\c3ccc(Oc4ccc(C(F)(F)F)cc4[N+](=O)[O-])cc3)[nH]c2c1 | – | 7.9µM
CC(NC(=O)C1CCN(S(=O)(=O)c2cc([N+](=O)[O-])ccc2Cl)CC1)c1ccccc1 (stereo not given) | – | –
CCOC(=O)c1c(-c2ccccc2)csc1NC(=O)c1cc2ccccc2oc1=O | – | 16µM
COc1cccc(CNC(=O)CCc2c(C)nn(-c3ccc(N4CCCC4)nn3)c2C)c1 | – | –
Cc1cc2oc(=O)cc(CN3CCc4ccccc43)c2cc1Cl | – | ?
CCc1ccccc1Nc1nn2c(=O)c3ccc(C(=O)NCCC4=CCCCC4)cc3nc2s1 | – | 25µM
CN1CCc2nc(SCC(=O)Nc3ccc(OC(F)(F)F)cc3)c(C#N)c(-c3cccs3)c2C1 | – | ?
CCCCCCCCCCCCC(=O)N1CCCC[C@H]1CNC(=O)[C@@H](N)CCCCN | – | –
Cc1ccccc1NC(=O)Cn1cc(S(=O)(=O)N2CCCC2)c(S(=O)(=O)N2CCCC2)c1 | – | –
COc1ccc(C2c3[nH]c4ccc(OC)cc4c3CCN2C(=O)Nc2ccccc2)cc1 (stereo not given) | – | 25.1µM
CCOC(=O)c1sc(NCc2ccco2)c(-c2nc3ccccc3s2)c1N | – | ?
COc1ccc(S(=O)(=O)N2CCC(CN3C(=O)c4cccc5cccc(c45)C3=O)CC2)cc1 | – | 25.1µM
O=C(CSc1nnc(SCc2cccc3ccccc23)s1)N/N=C/C=C/c1ccccc1[N+](=O)[O-] | – | 10µM
COc1cc(C(=O)Nc2cccc(OCc3cc(=O)n4c(C)csc4n3)c2)cc(OC)c1OC | – | –
CC(C)(C)n1ncc2c(=O)n(CC(=O)NCCc3ccccc3)cnc21 | – | –
O=S(=O)(c1ccccc1)N1CCC2(CC1)CN(c1ncccn1)C2 | – | –
O=C1CC(SCc2nc3ccccc3[nH]2)C(=O)N1c1ccc(Cl)cc1 (stereo not given) | – | –
O=C1OC(c2ccco2)=N/C1=C\c1ccc(-c2cccc(C(F)(F)F)c2)o1 | – | 12.6µM
SMILES | Cruzain Triton | Cruzain noTriton
Cn1nnc2c(N3CCN(c4ccccc4Cl)CC3)ncnc21 | – | –
CCNC(=O)c1c(NC(=O)Cc2coc3cc(C)cc(C)c23)sc2c1CCCC2 | – | –
O=C(Nc1ccc(Cl)cc1)Nc1ccc2c(c1)N1CCN=C1S2 | ? | 32µM
CCn1c2ccccc2c2nnc(SCC(=O)c3ccccc3)nc21 | – | ?
CCOc1ccccc1NC(=O)C1CCN(S(=O)(=O)c2ccc3[nH]c4c(c3c2)CCCCC4)CC1 | – | 12.6µM
CCOC(=O)/C(C#N)=C/c1c[nH]c2ccccc12 | – | –
COc1cc(NC(=O)CN(c2ccc(C)cc2)S(=O)(=O)c2cccc3nonc23)cc(OC)c1 | – | ?
O=C(O)c1ccc(CO)o1 | – | –
CCN(C(=O)Cn1nnc2sc3c(c2c1=O)CCC(C(C)(C)C)C3)c1cccc(C)c1 (stereo not given) | – | –
CCNC(=O)CSc1ncnc2sccc12 | – | –
CCCc1cc(=O)oc2cc(C)c3c(-c4cccc(OC)c4)coc3c12 | – | –
Cn1nnnc1Sc1ncnc2scc(-c3ccc(F)cc3)c12 | – | –
CN(C)S(=O)(=O)c1cccc(C(=O)C2=C3SC=C(c4ccccc4)N3CC2)c1 | – | 25.1µM
Cc1ccc(C2=Nc3ccccc3N(CC(=O)NCc3ccccc3Cl)C(=O)C2)cc1C | – | 25.1µM
COc1cccc(CN2c3ccccc3-c3nc(SCC(=O)Nc4ccccc4Cl)ncc3S2(=O)=O)c1 | – | 16µM
C[C@@H](C(=O)Nc1ccc2ccccc2c1)[C@@H]1C[C@@]1(C)[C@@H](NC(=O)Oc1ccc(F)cc1)c1ccccc1 | – | 7.9µM
CCCNC(=O)Cn1nc(-c2ccc(OC)cc2)c2cnc3ccc(F)cc3c21 | – | –
COc1cccc2cc(C(=O)N3CCc4ccccc43)c(=O)oc12 | – | –

Screening results (PubChem BioAssay)
